TRPV1 PAM: potentiators of human vanilloid receptor 1 (TRPV1); TRPV1-expressing cells, Fluo-8 calcium influx, capsaicin EC20 potentiation; 0.02% of 320,000 active; Q8NER1; potentiation, % at 8.33 µM; in the data active = potentiation above about 80%; inconclusive = between about 30% and that limit
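TRPV1-expressing cells were cultured overnight at 35.5C and loaded with Fluo-8 calcium dye for 40 to 90 min at room temperature. After a 10 s baseline, compound was added and calcium influx was read kinetically for 3 min (ex 480/em 520 nm).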
TRPV1 ag: agonists of human vanilloid receptor 1 (TRPV1). 0.19% of 320,000 active. activation, % at 8.33 µM. TRPV1-expressing cells, Fluo-8 calcium influx, agonist mode; in the data active = activation above about 80%; inconclusive = between about 30% and that limit
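Fluo-8 calcium influx in TRPV1-expressing cells, kinetic read (ex 480/em 520 nm). Compound added and read 3 min for agonist activity, followed by capsaicin at EC20 final and 2 min further read for enhancement.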
ASM inhibitor: blocks human secretory acid sphingomyelinase; P17405; placental ASM, HMU-PC fluorogenic substrate, 60 min; Potency, µM (highest dose often 57.5 µM), hits mostly inhibitors; 0.006% of 340,000 active; AID 504937
Target sequence (P17405 47-631 limits assumed): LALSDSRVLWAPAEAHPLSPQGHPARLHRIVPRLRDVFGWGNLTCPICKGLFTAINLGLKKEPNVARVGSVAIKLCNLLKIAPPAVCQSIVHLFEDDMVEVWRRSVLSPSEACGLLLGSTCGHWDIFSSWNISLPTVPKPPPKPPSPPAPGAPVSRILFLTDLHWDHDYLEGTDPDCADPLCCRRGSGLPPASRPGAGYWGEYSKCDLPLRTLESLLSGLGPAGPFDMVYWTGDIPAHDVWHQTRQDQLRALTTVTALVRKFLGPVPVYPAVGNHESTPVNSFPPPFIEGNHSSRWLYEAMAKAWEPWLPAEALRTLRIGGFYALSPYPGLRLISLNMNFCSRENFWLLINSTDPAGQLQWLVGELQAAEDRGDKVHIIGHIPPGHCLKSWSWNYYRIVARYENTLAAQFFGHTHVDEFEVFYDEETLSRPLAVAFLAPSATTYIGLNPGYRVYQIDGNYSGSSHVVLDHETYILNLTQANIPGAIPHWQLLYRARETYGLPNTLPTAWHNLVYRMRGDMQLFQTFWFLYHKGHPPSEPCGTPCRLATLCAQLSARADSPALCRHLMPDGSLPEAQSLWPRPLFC
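Fluorogenic HMU-PC substrate (9 uM final) is turned over by placental ASM in 60 min at 37 C after a 10 min compound preincubation. Reaction ended by alkaline stop (pH 10), with fluorescence read at 386/447 nm.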
AT treatment: potential ataxia-telangiectasia treatments restoring KAP-1 phosphorylation; F2112 A-T fibroblasts, KAP-1 phosphorylation AlphaLISA; neocarzinostatin DNA damage 30 min before lysis; Potency, µM (doses to about 57.5 µM), actives largely listed as activators; 0.19% of 320,000 active; also: nearly all actives have a fitted effect of over 45% in size
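ATM-like activity read as KAP-1 phosphorylation via AlphaLISA donor/acceptor antibody pairs after lysis and 6 hr at 25C. Cells were ATM-null patient fibroblasts (F2112, hTERT), dosed 60 min, then exposed to the DSB inducer NCS for 30 min.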
TSG101-PTAP inh: blocks PTAP/TSG101 interaction to inhibit HIV-1 budding; 340,000 tested, under 10 active; Potency, µM (highest dose often 115 µM), hits mostly inhibitors; Q99816; Fluorescence polarization, FITC-PTAP peptide / Tsg101 binding; active = well fitted inhibition curve with a large enough effect in the main read-out, with a control signal flat, not every such curve was filed as active; inconclusive = small, poorly fitted or top-dose-only effect, or effect the other way, or a change in a side signal; inactive = no such curve, though single readings can be large or run the other way
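FP read-out: FITC-PTAP peptide, 50 nM final, binding Tsg101 binding domain, 10 uM final; 20 min, r.t.; 10 mM HEPES pH 7.5, 0.15 M NaCl, 0.01% Tween 20, 3 mM EDTA, 0.1 mM TCEP.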
Hits are given with their value; [ ] = remark or other dose. Only some compounds are listed: those with a hit (about 0.37% of all), similar ones and a draw of the others. Unless noted, calls follow the shape of the dose curve; as a rule, active = well fitted curve in the direction sought with a large enough effect; inconclusive = small, poorly fitted or top-dose-only effect, or another doubt; inactive = no such curve, though single readings can be large; an effect the other way counts as inactive or inconclusive.

For COc1cc2c(cc1OC)C1O[C@](CCCCN3C(=O)c4ccccc4C3=O)(C2)OC2=C1C(=O)OC1(CCCCC1)C2 the results were TRPV1 PAM inactive, TRPV1 ag inactive and AT treatment inactive[11.5 µM].
`CC(C)CCC1(CCNC(=O)c2cccs2)CCOC(C)(C)C1` (stereo not drawn) gave TRPV1 PAM inactive, TRPV1 ag 82.6, ASM inhibitor inactive, AT treatment inactive and TSG101-PTAP inh inactive.
For COc1ccc2sc(-c3ccc(N(C)C)cc3)c(C#CCCO)c2c1 the results were TRPV1 PAM inactive, TRPV1 ag inactive, ASM inhibitor inactive, AT treatment 25.1µM and TSG101-PTAP inh inactive.
`CCN(CC)c1ccc(NC(=S)NC(=O)Cc2ccccc2)cc1` gave TRPV1 PAM inactive, TRPV1 ag inconclusive, ASM inhibitor inactive, AT treatment inactive and TSG101-PTAP inh inactive.
For Oc1ccc(C2=NN(c3ccccc3)C(c3ccc(F)cc3)C2)cc1 (stereo not drawn) the results were TRPV1 PAM inactive, TRPV1 ag inactive, ASM inhibitor inactive, AT treatment inactive and TSG101-PTAP inh inactive.
`O=C(CCC(=O)c1ccc(F)cc1)Nc1cccnc1` gave TRPV1 PAM inactive, TRPV1 ag inactive, ASM inhibitor inactive, AT treatment inactive and TSG101-PTAP inh inactive.
Screening NS(=O)(=O)c1ccc(CNC(=O)CCCSc2ccccc2)cc1 returned TRPV1 PAM inactive, TRPV1 ag 84, ASM inhibitor inactive, AT treatment inactive and TSG101-PTAP inh inactive.
For COc1cc(/C=C2\CCOC2=O)cc(OC)c1OC the results were TRPV1 PAM inactive, TRPV1 ag inactive, ASM inhibitor inactive, AT treatment 1µM and TSG101-PTAP inh inactive.
For CCCN1C(=O)/C(=C/c2nc3ccccc3c(=O)[nH]2)c2ccccc21 the results were TRPV1 PAM inactive, TRPV1 ag inactive, ASM inhibitor inactive, AT treatment inactive and TSG101-PTAP inh inactive.
Cc1cc(C)cc(NC(=O)N2CCC(c3nc4ccccc4o3)CC2)c1 was read as TRPV1 PAM inactive, TRPV1 ag inconclusive, ASM inhibitor inactive, AT treatment inactive and TSG101-PTAP inh inactive.
CC(=O)c1ccc(N2CCN(C(=O)Nc3ccc(C(C)C)cc3)CC2)cc1 was read as TRPV1 PAM inactive, TRPV1 ag 100.2, ASM inhibitor inactive, AT treatment inactive and TSG101-PTAP inh inactive.
For CC(C)N1C(=O)/C(=C\c2nc3ccccc3c(=O)[nH]2)c2ccccc21 the results were TRPV1 PAM inactive, TRPV1 ag inactive, ASM inhibitor 32µM, AT treatment inactive and TSG101-PTAP inh inactive.
For CCN(CC)c1ccc2c(C)c(Cl)c(=O)oc2c1 the results were TRPV1 PAM inactive, TRPV1 ag inactive, ASM inhibitor inactive, AT treatment inactive and TSG101-PTAP inh inactive.
For COc1cc(OC)c(NC(=O)CN(C)S(=O)(=O)c2ccc3[nH]c(=O)oc3c2)cc1Cl the results were TRPV1 PAM inactive, TRPV1 ag inactive, ASM inhibitor inactive, AT treatment inactive and TSG101-PTAP inh inactive.
COc1ccc(CCNC(=O)CSc2nc3ccsc3c(=O)n2CC2CCC(C(=O)O)CC2)cc1OC (stereo not drawn) was read as TRPV1 PAM inactive, TRPV1 ag inactive, ASM inhibitor inactive, AT treatment inactive and TSG101-PTAP inh inactive.
Screening COC(=O)C1=CN(C2CC2)C=C(C(=O)OC)C1c1ccc(C(=O)OC)cc1 returned TRPV1 PAM inactive, TRPV1 ag inactive, ASM inhibitor inactive, AT treatment 32µM and TSG101-PTAP inh inactive.
For FC(F)(F)c1cc(CCN2C(=S)NC[C@@H]2c2ccccc2)cc(C(F)(F)F)c1 the results were TRPV1 PAM inactive, TRPV1 ag inactive, ASM inhibitor inactive, AT treatment 35.5µM and TSG101-PTAP inh inactive.
Cc1ccc(C(=O)Nc2ccc(S(=O)(=O)N3CCCC3)cc2)cc1 was read as TRPV1 PAM inactive, TRPV1 ag 85, ASM inhibitor inactive, AT treatment inactive and TSG101-PTAP inh inactive.
O=C(CCCOc1ccc(Cl)cc1)N1CCOCC1 was read as ASM inhibitor inactive, AT treatment inactive and TSG101-PTAP inh inactive.
Screening COc1cccc(N(C(=O)CNC(=O)c2ccco2)C(C(=O)NC2CCCC2)c2ccco2)c1 (stereo not drawn) returned TRPV1 PAM inactive, TRPV1 ag inactive, ASM inhibitor inactive, AT treatment inactive and TSG101-PTAP inh inactive.

High-throughput results deposited in PubChem by National Center for Advancing Translational Sciences (NCATS).
